Measurements published in PubChem BioAssay AID1159580 (chemical genetic matrix, 2015).
About 2,000 (36%) of roughly 5,500 compounds were called active. Not shown: some 18% with an inconclusive outcome. Some of the results follow. A number with no mark means an inactive call. Rule as the data show it: active = normalized growth mostly below about 0.91 (no sharp cut-off); inconclusive = no clear call, values can overlap the other calls; inactive = mostly above about 0.92.

Assay: chemical genetic growth profiling, strain panel (AID 1159580);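 also: tested at 20 µM; growth read once vehicle control cultures reached saturation at 30 °C; 1 = growth at the plate median or of vehicle wells; lower values mean less growth of the strain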
Conditions: S. cerevisiae deletion strains, growth OD

## COc1ccc2c(c1)CCC1C2CC[C@@]2(C)C1CC[C@@H]2NCCCCCCN1C(=O)C=CC1=O (stereo partly drawn)
Locus YAL013W, strain DEP1, active compounds read low
  normalized growth: 0.989
Locus YAL040C, strain CLN3, active compounds read low
  normalized growth: 0.444 (active)
Locus YCL061C, strain MRC1 (second series), active compounds read low
  normalized growth: 0.998
Locus YDR150W, strain NUM1, active compounds read low
  normalized growth: 0.976
Locus YDR363W, strain ESC2, active compounds read low
  normalized growth: 0.988
Locus YER002W, strain NOP16, active compounds read low
  normalized growth: 0.843 (active)
Locus YJR075W, strain HOC1, active compounds read low
  normalized growth: 0.997
Locus YMR307W, strain GAS1, active compounds read low
  normalized growth: 0.93
Locus YNL197C, strain WHI3, active compounds read low
  normalized growth: 1.07
Locus YNL224C, strain SQS1, active compounds read low
  normalized growth: 0.256 (active)
Locus YNL322C, strain KRE1, active compounds read low
  normalized growth: 0.984
Locus YOR083W, strain WHI5 (second series), active compounds read low
  normalized growth: 1.02
Locus YPL241C, strain CIN2, active compounds read low
  normalized growth: 0.993
